The values that follow come from PubChem BioAssay (NCATS).

Records with an inconclusive call do not appear. A number with no mark means an inactive call. Calls of active or inactive are those of the source. Calls follow the shape of the dose curve; as a rule, active = well fitted cell-killing curve with a large enough effect; inconclusive = small, poorly fitted or top-dose-only effect, or effect the other way; inactive = no such curve, though single readings can be large or run the other way.
Potency is read from the fitted curve at half-maximal effect.

A short description of this test: Quantitative High-Throughput drug screen in 47 multiple myeloma cell lines against the NCATS MIPE library collection: Karpas25_ECACC cell viability assay (AID 1918968; also: nearly all actives have a fitted effect of over 35% in size). The note with it: Karpas25 myeloma viability, CellTiter-Glo ATP, 48 h; series mostly up to 45.8 µM; viability (% of control): at the top concentration. An excerpt: PI: Beverly A. Mock Ph.D.
Laboratory of Cancer Biology and Genetics,
Center for Cancer Research, National Cancer Institute,
National Institute of Health, Bethesda, Maryland
Drug resistance and disease progression are common in multiple myeloma (MM) patients, underscoring the need for new therapeutic combinations. […] We hypothesized that effective combinations would reduce MYC expression and enhance p16 activity. […] These preclinical data identify potentially useful drug combinations for evaluation in drug-resistant MM and reveal potential mechanisms of combined drug sensitivity.
Described herein is the primary MIPE qHTS used to cherrypick compounds. Validated compounds were then further tested for potential synergistic activiy.
[1] Peat TJ, Gaikwad SM, Dubois W, Gyabaah-Kessie N, Zhang S, Gorjifard S, Phyo Z, Andres M, Hughitt VK, Simpson RM, Miller MA, Girvin AT, Taylor A, Williams D, D'Antonio N, Zhang Y, Rajagopalan A, Flietner E, Wilson K, Zhang X, Shinn P, Klumpp-Thomas C, McKnight C, Itkin Z, Chen L, Kazandijian D, Zhang J, Michalowski AM, Simmons JK, Keats J, Thomas CJ, Mock BA. Drug combinations identified by high-throughput screening promote cell cycle transition and upregulate Smad pathways in myeloma. Cancer Lett. 2023 Aug 1;568:216284. doi: 10.1016/j.canlet.2023.216284. Epub 2023 Jun 24. PMID: 37356470; PMCID: PMC10408729.
SEQUENCE No. (e.g., 1, 2, 3, etc.); […] (e.g., Cells, Incubation, Reagent, etc.); VALUE and DESCRIPTION.
1; Cells; 5 uL; white, solid bottom 1536-well Greiner assay plate.
2; Compounds; 23 nL; Kalypsis pin tool (Wako USA) equipped with a 1536-well pin head to transfer to the assay plates.
3; Incubation; 48 hours; 37C incubation.
4; Reagent;5uL; CellTiter Glo (Promega).
5; Detector; 425V; Luminescence; Viewlux PerkinElmer.
NOTES (numbers refer to Sequence numbers above)
1. The cell-based screening methods employed in this study were like those previously published. Briefly, the corresponding myeloma cell lines were screened in 1,536-well plates with 500 cells, 5-uL per well for inhibition of cell viability (assessed by measuring ATP levels with CellTiterGlo).
2. NCATS MIPE 4.0 library of approved and investigational drugs were added using the Kalypsis pin tool. Wells treated with DMSO only for 100% viability and media only wells for 0% viability were used as controls.
3. The assay plates were covered and incubated for 48 hours in a 37C, 5% CO2 incubator with controlled humidity.
4. After 48 hours, CellTilter-GloTM luminescent substrate mix (Promega) reagent was added to the assay plate and plates we incubated for 5 min at room temperature.
5. Signal was measured as median relative luminescence units on a ViewLux (PerkinElmer) multiplate reader.
[1] Heske CM, Davis MI, Baumgart JT, Wilson K, Gormally MV, Chen L, Zhang X, Ceribelli M, Duveau DY, Guha R, Ferrer M, Arnaldez FI, Ji J, Tran HL, Zhang Y, Mendoza A, Helman LJ, Thomas CJ. Matrix Screen Identifies Synergistic Combination of PARP Inhibitors and Nicotinamide Phosphoribosyltransferase (NAMPT) Inhibitors in Ewing Sarcoma. Clin Cancer Res. 2017 Dec 1;23(23):7301-7311. doi: 10.1158/1078-0432.CCR-17-1121. Epub 2017 Sep 12. PMID: 28899971; PMCID: PMC6636827.
A general note: Cellular ATP, detected with luciferase, serves as a proxy for viable cell number.
Regarding `CC(C)NCC(O)c1ccc(O)c(O)c1` (stereo not given), the Potency is 0.0418 µM (active).
For `Fc1ccc([C@@H]2CCNC[C@H]2COc2ccc3c(c2)OCO3)cc1`, the “viability (% of control)” value was 99.3%.
Turning to `CCOC(=O)c1ncn2c1CN(C)C(=O)c1cc(F)ccc1-2`, the “viability (% of control)” value is 112%.
For `OCCN(CCO)c1nc(N2CCCCC2)c2nc(N(CCO)CCO)nc(N3CCCCC3)c2n1`, the Potency is 26.4 µM (active).
`CC(CCc1ccc(O)cc1)NCCc1ccc(O)c(O)c1` (stereo not given): the Potency is 18.7 µM (active).
Still for that read-out and setting: for `CN1CCN(CCCN2c3ccccc3Sc3ccc(Cl)cc32)CC1` the value was 5.26 µM (active).
`Cc1ccccc1N1C(=O)c2cc(S(N)(=O)=O)c(Cl)cc2NC1C` (stereo not given): the “viability (% of control)” value is 102%.
Take `C[C@](N)(Cc1ccc(O)c(O)c1)C(=O)O`: the Potency was 20.9 µM (active).
On to `O=C1Cc2cc(CCN3CCN(c4nsc5ccccc45)CC3)c(Cl)cc2N1`, for which the Potency is 18.7 µM (active).
`Clc1ccc2c(c1)C(N1CCNCC1)=Nc1ccccc1O2`: the Potency is 14.8 µM (active).
On to `CC#C[C@]1(O)CC[C@H]2[C@@H]3CCC4=CC(=O)CCC4=C3[C@@H](c3ccc(N(C)C)cc3)C[C@@]21C`, for which the Potency was 0.372 µM (active).
On the same count and under the same terms, for `CN(C)CCCN1c2ccccc2CCc2ccc(Cl)cc21` the value was 0.743 µM (active).
For the compound `CN(CCOc1ccc(NS(C)(=O)=O)cc1)CCc1ccc(NS(C)(=O)=O)cc1`, the “viability (% of control)” value was 100%.
For the compound `O=c1c(O)c(-c2ccc(O)c(O)c2)oc2cc(O)cc(O)c12`, the Potency is 16.6 µM (active).
In the case of `COc1cc2nc(N(C)CCCNC(=O)C3CCCO3)nc(N)c2cc1OC` (stereo not given), the “viability (% of control)” value was 96.5%.
On to `CCOC(=O)C(C)(C)Oc1ccc(Cl)cc1`, for which the Potency is 0.662 µM (active).
On the same count and under the same terms, with `O=C(Nc1ccc([N+](=O)[O-])cc1Cl)c1cc(Cl)ccc1O` the figure was 0.332 µM (active).
As to `CN(C)C(=N)N=C(N)N`, the “viability (% of control)” value is 136%.
For `CN1CCC(=C2c3ccccc3C=Cc3ccccc32)CC1`, the Potency is 7.43 µM (active).
As to `CCN1CCCC1CNC(=O)c1cc(S(=O)(=O)CC)c(N)cc1OC` (stereo not given), the “viability (% of control)” value is 136%.
Still for that read-out and setting: with `CC(COc1ccccc1)N(CCCl)Cc1ccccc1` (stereo not given) the figure was 99.6%.
As for `Nc1nnc(-c2cccc(Cl)c2Cl)c(N)n1`, the Potency was 20.9 µM (active).
For `CC(C)NCC(O)COc1ccc(CCOCC2CC2)cc1` (stereo not given), the “viability (% of control)” value was 89.1%.
For the compound `Cn1ccc2cc3c(cc21)CCN3C(=O)Nc1cccnc1`, the Potency was 20.9 µM (active).
On to `Cc1cc(C(C)(C)C)cc(C)c1CC1=NCCN1`, for which the “viability (% of control)” value is 93.7%.
On to `COc1cc2nc(N3CCN(C(=O)c4ccco4)CC3)nc(N)c2cc1OC`, for which the Potency was 7.43 µM (active).
Take `Cc1ccc(C(=O)Nc2ccc(S(=O)(=O)O)c3cc(S(=O)(=O)O)cc(S(=O)(=O)O)c23)cc1NC(=O)c1cccc(NC(=O)Nc2cccc(C(=O)Nc3cc(C(=O)Nc4ccc(S(=O)(=O)O)c5cc(S(=O)(=O)O)cc(S(=O)(=O)O)c45)ccc3C)c2)c1`: the “viability (% of control)” value is 105%.
Consider `CC12CC3CC(C)(C1)CC(N)(C3)C2`, for which the Potency is 20.9 µM (active).
`COc1ccccc1OCCNCC(O)COc1cccc2[nH]c3ccccc3c12` (stereo not given): the “viability (% of control)” value was 83.6%.
On the same count and under the same terms, with `O=C1N(c2ccccc2)c2ccccc2C1(Cc1ccncc1)Cc1ccncc1` the figure was 134%.
`CN(C)CCC=C1c2ccccc2C=Cc2ccccc21`: the Potency was 1.66 µM (active).
Turning to `CC1(C)O[C@H]2CC(=O)OC[C@]23[C@H]2CC[C@@]4(C)[C@H](c5ccoc5)OC(=O)[C@H]5O[C@]54[C@]2(C)C(=O)C[C@@H]13`, the “viability (% of control)” value is 123%.
Take `Cc1cn([C@H]2C[C@H](N=[N+]=[N-])[C@@H](CO)O2)c(=O)[nH]c1=O`: the Potency is 26.4 µM (active).
As to `Cc1cc(C(C)(C)C)c(O)c(C)c1CC1=NCCN1`, the “viability (% of control)” value was 124%.
For the compound `CN1CCN2c3ccccc3Cc3ccccc3C2C1` (stereo not given), the Potency was 23.5 µM (active).
In the case of `O=C(C1CCCCC1)N1CC(=O)N2CCc3ccccc3C2C1` (stereo not given), the “viability (% of control)” value was 133%.
Consider `CC(C(=O)O)c1cccc(C(=O)c2ccccc2)c1` (stereo not given), for which the Potency is 13.2 µM (active).
Take `CCC1(c2ccccc2)C(=O)NCNC1=O`: the Potency is 1.66 µM (active).
On the same count and under the same terms, with `CN1CCC(=C2c3ccccc3CC(=O)c3sccc32)CC1` the figure was 7.43 µM (active); with `O=C1c2c(O)ccc(O)c2C(=O)c2c(NCCNCCO)ccc(NCCNCCO)c21`, 0.296 µM (active).
